# Data reported in PubChem BioAssay (NCI).
# The panel holds about 83,000 compounds, 20% with a hit somewhere; the sample as a whole holds those more often.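 48-hour exposure, single concentration, 96-well plates; percent growth endpoint where 0 means no net growth. Active: below 10.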 Unmarked numbers belong to inactive results. Calls of active or inactive are those of the source.
# Tested on: PC-3 prostate
# Test: NCI-60 one-dose screen, 48 h (100 = growth as untreated, 0 = no growth, -100 = all killed)
# Details: 10 µM
# Description: Growth inhibition of the PC-3 human tumor cell line is measured as a screen for anti-cancer activity. Cells are grown in 96 well plates and exposed to the test compound for 48 hours. Compounds are tested at a single concentration, which is 10^-5 M for most compounds. The reported endpoint is percent growth (GI% or GIPRCNT), where numbers from 0 - 100% represent growth inhibition, and numbers from -100% - 0 represent cell death. For example, a value of 40 represents 60% growth inhibition. A value of 0 means no net growth occurred over the course of the experiment. A value of -40 indicates 40% of cells at the beginning of the experiment died by the end of the experiment. A value of -100 means all cells are dead at the end of the experiment.
# NCI-60 Human Tumor Cell Lines Screen was performed using the standard one-dose NCI protocol, which is described in more detail at https://dtp.cancer.gov/discovery_development/nci-60/default.htm.
# Compounds with GIPRCNT values below 10 were considered active. Activity score was based on GIPRCNT using the following formula: […]
# Score is 0 for GIPRCNT values of 100 or above, 50 for GIPRCNT values of 0, and 100 for GIPRCNT values of -100.
row,Structure (SMILES),growth
1,CC(C)CCOC(=O)c1ccccc1,97.9%
2,CC(C)CCCC(=O)O,94.8%
3,Nc1ccc(NC(=O)c2cccc(N)c2)cc1,82.9%
4,CN(C)c1ccc(CNC(C(=O)c2ccccc2)c2ccccc2)cc1 (stereo not given),85.7%
5,CC(=O)OCC(=O)[C@@]1(O)CC[C@H]2[C@@H]3CC[C@@H]4C[C@H](O)CC[C@]4(C)[C@H]3C(=O)C[C@@]21C,95.5%
6,O=[N+]([O-])c1cccc(N=Nc2ccc(O)cc2O)c1,58.5%
7,CCCCCC(C)(CC(=O)O)CC(=O)O,99.6%
8,CC(C)=NNC(N)=S,77.9%
9,C[C@]12CC[C@@H]3c4ccc(OCC(=O)O)cc4CC[C@H]3[C@@H]1CCC2=O,95.7%
10,CC1CCC(C(=O)O)N1 (stereo not given),99.2%
11,c1ncc2[nH]cnc2n1,86.3%
12,O=C(O)c1ccc(S(=O)(=O)O)cc1,88.2%
13,COc1cccc(COC(=O)Nc2ccccc2)c1OC,83.9%
14,Clc1ccc(-c2nnc(-c3cccc4ccccc34)o2)cc1,82.4%
15,CCCCCCCCCCC1CO1 (stereo not given),102%
16,O=C1OC[C@H]2[C@H](c3ccc(O)c(O)c3)c3cc(O)c(O)cc3C[C@H]12,46.7%
17,Cc1cc2ccccc2c(O)c1C#N,105%
18,COc1cc2cc(c1Cl)N(C)C(=O)C[C@H](OC(=O)[C@H](C)N(C)C(C)=O)[C@]1(C)O[C@H]1[C@H](C)[C@@H]1C[C@@](O)(NC(=O)O1)[C@H](OC)C=C/C=C(\C)C2,0.19% (active)
19,C#CC(C)(O)c1ccc(Cl)cc1 (stereo not given),96.6%
20,CN(C)CCN(C)CC(C)(C)C(=O)/C=C/c1ccc(Cl)cc1,-4.75% (active)

row,Structure (SMILES),growth
1,Clc1ccc(-c2n[nH]c3c2Cc2ccccc2-3)cc1Cl,92.4%
2,CCOc1ccc(/C=N/N=C(N)N)cc1OCC,94.1%
3,COc1cc(C(N)=O)cc(OC)c1OC,106%
4,CCC/C=C(\C)C(C)(C#N)C(=O)OCC (stereo not given),101%
5,COc1cc(OC)c2ccc(=O)oc2c1,100%
6,O=C(O)CCCC(=O)O,95.1%
7,CN(C)c1nc2c([nH]1)c(=O)n(C)c(=O)n2C,91.6%
8,O=C(O)CCC(=O)OC(C1CO1)C(OC(=O)CCC(=O)O)C1CO1 (stereo not given),96.3%
9,CCNc1nc2c(cnn2C)c(=O)[nH]1,99%
10,CC(=O)Nc1c(C)cc(C)cc1C,103%
11,NC(N)=Nc1cc2ccccc2c2ccccc12,61.5%
12,CCc1nn(Cc2ccccc2)c2nc(C)c(CCc3ccccc3)c(Cl)c12,76%
13,CCC/C=C(/C(C)=O)C(=O)OCC,88.5%
14,CC(=O)c1ccc(C(C)(C)C)cc1,91.2%
15,CC1C(=O)c2ccccc2CC1C(=O)O (stereo not given),97.6%
16,CC(=O)C1CCCCC1,96.8%
17,COc1ccc(/C=C/c2cccc[n+]2C)cc1,87%
18,C=CCNc1nnc(C)s1,89.6%
19,CNS(=O)(=O)c1ccc(Cl)c(Cl)c1,113%
20,Cc1cc(OCCO)cc(C)c1Cl,97.2%
